The results in this text go back to the supplement of paper PMC3545927.

The assay has as its target furin, P09958. The assay can be described thus: furin cleavage Z-score vs untreated control; higher = more cleavage, active = 3.5 or more, inactive = 1 or less, 8 variable residues between constant flanks. The method, then:
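Multiplexed peptide-cDNA fusion cleavage assay. 8-mer variable peptides flanked by constant Cys-Ala (N-term) and Ala-Gly-Asn-Ala-Ser-Ala-Ser-Ala (C-term) and conjugated to a cDNA oligonucleotide were bead-immobilised via the N-terminus. They were treated with purified furin at a 1:10 enzyme:substrate ratio in 50 mM HEPES pH 7.5, 1 mM CaCl2, 100 mM NaCl for 7.5, 15 or 30 min. Released cDNA was counted by next-generation sequencing, and log counts versus no-furin controls were lowess-adjusted and converted to robust Z-scores.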

This is one part of the list. How many sequences the whole screen found active is unknown.

furin, P09958, sequence (P09958 whole entry, the tested form may be a part): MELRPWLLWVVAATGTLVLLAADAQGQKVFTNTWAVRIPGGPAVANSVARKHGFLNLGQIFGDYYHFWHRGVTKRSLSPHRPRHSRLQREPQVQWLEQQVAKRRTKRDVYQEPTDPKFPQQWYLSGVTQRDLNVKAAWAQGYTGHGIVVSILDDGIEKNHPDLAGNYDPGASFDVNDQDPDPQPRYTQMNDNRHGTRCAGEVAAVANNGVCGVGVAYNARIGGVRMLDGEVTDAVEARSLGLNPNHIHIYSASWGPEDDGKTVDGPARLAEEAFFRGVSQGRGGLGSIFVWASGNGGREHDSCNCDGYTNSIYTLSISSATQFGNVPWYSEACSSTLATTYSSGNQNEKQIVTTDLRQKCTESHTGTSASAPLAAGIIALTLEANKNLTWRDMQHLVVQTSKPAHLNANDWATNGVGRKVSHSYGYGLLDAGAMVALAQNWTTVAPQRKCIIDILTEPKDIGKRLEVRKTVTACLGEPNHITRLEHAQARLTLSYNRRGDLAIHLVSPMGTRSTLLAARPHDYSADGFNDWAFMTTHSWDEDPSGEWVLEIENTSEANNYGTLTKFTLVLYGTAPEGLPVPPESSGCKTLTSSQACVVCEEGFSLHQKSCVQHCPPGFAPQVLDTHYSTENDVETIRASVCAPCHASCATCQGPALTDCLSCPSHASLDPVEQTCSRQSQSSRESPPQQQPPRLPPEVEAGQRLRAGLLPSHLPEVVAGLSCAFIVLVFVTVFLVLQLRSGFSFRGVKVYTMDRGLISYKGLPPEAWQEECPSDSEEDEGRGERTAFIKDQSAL

With CASALYVGDLAGNASASA [HC297], the “furin cleavage Z-score” value reads like this: (7.5 min) -0.151 (inactive); (15 min) -0.752 (inactive); (30 min) -0.26 (inactive).
For CAMTHRWNRFAGNASASA [FS-1545], in that order: -0.191 (inactive), 1.1 and -0.35 (inactive).
For CAFKHRRARFAGNASASA [FS-767], in that order: 5.47 (active), 8.44 (active) and 8.1 (active).
As for CADSSRPARFAGNASASA [FS-987], the “furin cleavage Z-score” value was 0.601 (inactive) (7.5 min), 2.61 (15 min) and 1.35 (30 min).
For CAARQRRARFAGNASASA [FS-1186], the “furin cleavage Z-score” value by setting is: (7.5 min) 7.96 (active); (15 min) 10.3 (active); (30 min) 9.01 (active).
Take CALKGRPARFAGNASASA [FS-1135]: the “furin cleavage Z-score” value (7.5 min) is 1.12, the “furin cleavage Z-score” value (15 min) was 3.63 (active) and the “furin cleavage Z-score” value (30 min) was 3.8 (active).
Consider CAVEGERGFFAGNASASA [EK8], for which the “furin cleavage Z-score” value reads like this: (7.5 min) -1.92 (inactive); (15 min) -1.33 (inactive); (30 min) -1.12 (inactive).
For CALLLALPQRAGNASASA [HC560], in that order: -0.644 (inactive), -0.224 (inactive) and -1.36 (inactive).
As to CAEVRTSTWVAGNASASA [HC2193], the “furin cleavage Z-score” value by setting is: (7.5 min) 0.577 (inactive); (15 min) -0.283 (inactive); (30 min) 2.14.
Taken in the same sequence, the figures for CAIDVVCCSMAGNASASA [HC2104] were -0.251 (inactive), 0.23 (inactive) and 1.61.
For CATTHCSGSWAGNASASA [HC1875], in that order: -0.832 (inactive), -0.00567 (inactive) and -1.4 (inactive).
For CAPCAAEEQKAGNASASA [HC1377], in that order: 0.0863 (inactive), -1.23 (inactive) and 0.435 (inactive).
In the case of CARKKRRRESAGNASASA [FS-1903], the “furin cleavage Z-score” value by setting is: (7.5 min) 4.55 (active); (15 min) 6.12 (active); (30 min) 4.85 (active).
Taken in the same sequence, the figures for CARKKRFVSSAGNASASA [FS-2213] were 9.34 (active), 10.7 (active) and 11.2 (active).
For CARNGRWEESAGNASASA [FS-3005], in that order: -0.164 (inactive), -0.44 (inactive) and 0.183 (inactive).
Take CARKKRQLYSAGNASASA [FS-2967]: the “furin cleavage Z-score” value is 7.88 (active) (7.5 min), 8.76 (active) (15 min) and 9.63 (active) (30 min).
For the sequence CARKKRLKESAGNASASA [FS-2343], the “furin cleavage Z-score” value (7.5 min) was 0.749 (inactive), the “furin cleavage Z-score” value (15 min) worked out at 2.21 and the “furin cleavage Z-score” value (30 min) was found to be 1.93.
Taken in the same sequence, the figures for CASIVYEAADAGNASASA [HC266] were 0.365 (inactive), 0.0281 (inactive) and 0.406 (inactive).
Turning to CASVGLGKVLAGNASASA [HC1081], the “furin cleavage Z-score” value is 0.567 (inactive) (7.5 min), 0.113 (inactive) (15 min) and 1.61 (30 min).
Taken in the same sequence, the figures for CALNSRSARSAGNASASA [FS-1230] were 9.33 (active), 9.86 (active) and 8.45 (active).
Regarding CANKSRSARSAGNASASA [FS-467], the “furin cleavage Z-score” value is, setting by setting: (7.5 min) 7.95 (active); (15 min) 7.93 (active); (30 min) 7.08 (active).
On to CAVLSRASRSAGNASASA [FS-104], for which the “furin cleavage Z-score” value is, setting by setting: (7.5 min) 9.22 (active); (15 min) 8.83 (active); (30 min) 7.05 (active).
For the sequence CASKVRKSRSAGNASASA [FS-1166], the “furin cleavage Z-score” value is, setting by setting: (7.5 min) 10.9 (active); (15 min) 11.3 (active); (30 min) 8.46 (active).
Taken in the same sequence, the figures for CAMEEHSQHLAGNASASA [HC9] were -0.427 (inactive), 0.433 (inactive) and 0.518 (inactive).
For CASVCGPVYCAGNASASA [HC411], the “furin cleavage Z-score” value (7.5 min) was -0.739 (inactive), the “furin cleavage Z-score” value (15 min) was -0.0378 (inactive) and the “furin cleavage Z-score” value (30 min) was 0.44 (inactive).
As to CALSQTKQSGAGNASASA [HC947], the “furin cleavage Z-score” value runs as follows: (7.5 min) -0.592 (inactive); (15 min) 0.456 (inactive); (30 min) -0.236 (inactive).
On to CAWGVLAGIAAGNASASA [HC337], for which the “furin cleavage Z-score” value by setting is: (7.5 min) -1.66 (inactive); (15 min) -1.27 (inactive); (30 min) 0.739 (inactive).
In the case of CAARPDYNPPAGNASASA [HC1305], the “furin cleavage Z-score” value was -1.38 (inactive) (7.5 min), -0.196 (inactive) (15 min) and -1.47 (inactive) (30 min).
